Our source for the Inhibition values is ChEMBL document CHEMBL4296182, “CO-ADD screening of NIH NCI Diversity Set V”.

For part of these data: Measured potencies and affinities stand elsewhere.

The subject of one assay is Staphylococcus aureus. Put plainly: Antibacterial activity against Staphylococcus aureus MRSA ATCC 43300 (CO-ADD:GP_020); MIC in CAMBH media using NBS plates, by Resazurin F(560/590). The format is functional. The conditions noted are these: Concentration 20 uM, ASSAY_TEST Inhibition of Bacterial Growth, detection method Resazurin, Fluorescence (ex560/em590), MEDIA CAMHB, plate type 384well, CORNING #3640, time 18 hr.

A further assay relates to Acinetobacter baumannii. Put plainly: Antibacterial activity against Acinetobacter baumannii ATCC 19606 (CO-ADD:GN_034); MIC in CAMBH media using NBS plates, by Resazurin F(560/590). The format is functional. The conditions noted are these: Concentration 20 uM, ASSAY_TEST Inhibition of Bacterial Growth, detection method Resazurin, Fluorescence (ex560/em590), MEDIA CAMHB, plate type 384well, CORNING #3640, time 18 hr. (Alamar Blue is a resazurin reagent that responds to reducing activity.)

A further assay deals with Escherichia coli. The assay is described as follows: Antibacterial activity against Escherichia coli ATCC 25922 (CO-ADD:GN_001); MIC in CAMBH media using NBS plates, by Resazurin F(560/590). The format is functional. The conditions noted are these: Concentration 20 uM, ASSAY_TEST Inhibition of Bacterial Growth, detection method Resazurin, Fluorescence (ex560/em590), MEDIA CAMHB, plate type 384well, CORNING #3640, time 18 hr.

Another assay relates to Klebsiella pneumoniae. The conditions noted are these: Concentration 20 uM; ASSAY_TEST Inhibition of Bacterial Growth; detection method Absorption (OD600); MEDIA CAMHB; plate type 384well; NBS; CORNING #3640; time 18 hr.
The test system of the next assay is Candida albicans. The conditions noted are these: 20 µM.
The next assay concerns Cryptococcus neoformans. As to conditions: Concentration 20 uM; ASSAY_TEST Inhibition of Fungal Growth; detection method Resazurin; Absorption (OD600-OD570); plate type 384well; NBS; CORNING #3640.

For `O=C(Cn1nnc(N2CCCCC2)n1)N/N=C/c1ccccc1O`, the Inhibition – broadly, the change of the read-out against control, counted positive when it falls – in the assay with Staphylococcus aureus is 17.81%; in the assay on Acinetobacter baumannii, 3.41%; in the assay on Escherichia coli, 7.77%; in the assay with Klebsiella pneumoniae, 2.1%; in the assay with Candida albicans it was -0.19%; with Cryptococcus neoformans, -9.12%.
As for `O=C(Nc1cccc2c1N(C(=O)c1ccco1)CCC2)c1ccco1`, the Inhibition is 23.38% with Staphylococcus aureus; 8.42% in the assay on Acinetobacter baumannii; 4.6% with Escherichia coli; 13.8% with Klebsiella pneumoniae; -1.4% with Candida albicans; -2.48% with Cryptococcus neoformans.
As for `CCC(C)Nc1nc2c(c(=O)n(C)c(=O)n2C)n1C` (stereo not given), the Inhibition was 12.63% in the assay with Staphylococcus aureus; 12.04% with Acinetobacter baumannii; -1.91% with Escherichia coli; 12.65% in the assay with Klebsiella pneumoniae; 3.5% with Candida albicans; -7.05% with Cryptococcus neoformans.
In the case of `CCCCC(=O)N(CCC)CCC`, the Inhibition with Staphylococcus aureus is 2.53%; in the assay with Acinetobacter baumannii it was -12.7%; in the assay on Escherichia coli, 10.06%; in the assay with Klebsiella pneumoniae, 7.98%; in the assay with Candida albicans, -2.94%; in the assay with Cryptococcus neoformans it was -14.22%.
Turning to `C#CCCOC(=O)Nc1ccccc1`, the Inhibition is 2.35% with Staphylococcus aureus; -10.74% in the assay with Acinetobacter baumannii; 7.7% in the assay with Escherichia coli; 4.67% in the assay on Klebsiella pneumoniae; 2.19% in the assay with Candida albicans; -13.66% in the assay with Cryptococcus neoformans.
In the case of `COc1ccc2nc(-c3ccc(Cl)cc3)cc(C(=O)O)c2c1`, the Inhibition is -2.13% in the assay on Staphylococcus aureus; -6.37% in the assay on Acinetobacter baumannii; 6.47% in the assay with Escherichia coli; 11.49% in the assay with Klebsiella pneumoniae; 35.6% with Candida albicans; -9.35% in the assay on Cryptococcus neoformans.
Consider `CC1=C2C3OC(=O)C(C)C3CCC2(C)C=C(Cl)C1=O` (stereo not given), for which the Inhibition in the assay with Staphylococcus aureus was -4.99%; with Acinetobacter baumannii, -5.14%; in the assay on Escherichia coli it was -9.28%; in the assay with Klebsiella pneumoniae it was 10.19%; in the assay with Candida albicans, 1.04%; in the assay with Cryptococcus neoformans it was -2.81%.
Regarding `CCNc1ccccc1C(=O)O`, the Inhibition in the assay with Staphylococcus aureus was 19.64%; in the assay on Acinetobacter baumannii it was -10.34%; in the assay on Escherichia coli, 13.74%; with Klebsiella pneumoniae, 16.83%; with Candida albicans, 5.51%; with Cryptococcus neoformans it was 2.27%.
Regarding `COc1ccc(CN2CCOC2=O)cc1OC`, the Inhibition is 2.93% in the assay with Staphylococcus aureus; -8.7% in the assay on Acinetobacter baumannii; 2.98% in the assay on Escherichia coli; 20.13% in the assay with Klebsiella pneumoniae; -0.97% in the assay with Candida albicans; -5.16% in the assay on Cryptococcus neoformans.
For `c1ccc(Sc2ncccn2)nc1`, the Inhibition in the assay on Staphylococcus aureus is 20.57%; in the assay with Acinetobacter baumannii, -8.37%; in the assay on Escherichia coli, 7.64%; in the assay on Klebsiella pneumoniae, 5.74%; in the assay on Candida albicans, 3.74%; with Cryptococcus neoformans, -10.47%.
Turning to `c1ccc2c(c1)Nc1cc3ccccc3cc1S2`, the Inhibition with Staphylococcus aureus was 1.39%; in the assay on Acinetobacter baumannii, -1.02%; in the assay with Escherichia coli it was 3.79%; with Klebsiella pneumoniae it was 5.14%; in the assay with Candida albicans, -0.01%; in the assay with Cryptococcus neoformans it was -3.36%.
Take `Cc1cccc(N2CCN(CC(O)COc3ccccc3Cl)CC2)c1` (stereo not given): the Inhibition with Staphylococcus aureus was 6.25%; in the assay on Acinetobacter baumannii it was 7.51%; with Escherichia coli, 7.94%; in the assay with Klebsiella pneumoniae it was 12.03%; in the assay on Candida albicans, -0.3%; with Cryptococcus neoformans, -18.69%.
Consider `CNC(=O)c1nn(C)c(=O)[nH]c1=O`, for which the Inhibition with Staphylococcus aureus is 3.46%; in the assay on Acinetobacter baumannii it was -10.49%; in the assay on Escherichia coli it was 19.05%; in the assay on Klebsiella pneumoniae it was 15.09%; with Candida albicans it was 4.6%; with Cryptococcus neoformans, -7.3%.
For the compound `CS/C(=C\c1ccc(C(=O)c2ccc(C)cc2)n1C)[S+](C)[O-]` (stereo not given), the Inhibition with Staphylococcus aureus came out at 7.5%; with Acinetobacter baumannii, 7.53%; in the assay on Escherichia coli it was 1.09%; in the assay on Klebsiella pneumoniae, 18.35%; with Candida albicans it was 3.75%; in the assay with Cryptococcus neoformans, 1.32%.
Consider `c1coc(CNc2[nH]cnc3nncc2-3)c1`, for which the Inhibition is 12.65% with Staphylococcus aureus; -12.11% with Acinetobacter baumannii; 11.54% in the assay on Escherichia coli; 7.55% in the assay with Klebsiella pneumoniae; 0.96% in the assay on Candida albicans; -6.46% in the assay with Cryptococcus neoformans.
As to `Nc1n[nH]c(CO)n1.O=C(O)CO`, the Inhibition is 4.42% in the assay on Staphylococcus aureus; -8.74% with Acinetobacter baumannii; 3.45% in the assay with Escherichia coli; 8.84% with Klebsiella pneumoniae; 0.2% with Candida albicans; -5.13% with Cryptococcus neoformans.
In the case of `CCN1CCCCC(=N\O)/C(=N/O)CCCC1`, the Inhibition was -0.99% in the assay on Staphylococcus aureus; -8.24% in the assay on Acinetobacter baumannii; 1.26% with Escherichia coli; 23.74% with Klebsiella pneumoniae; -0.06% in the assay on Candida albicans; -7.99% in the assay with Cryptococcus neoformans.
With `CN1CCC(=C2c3ccccc3C(O)c3ccccc32)CC1` (stereo not given), the Inhibition is 1.61% in the assay with Staphylococcus aureus; -19.91% with Acinetobacter baumannii; 15.16% in the assay on Escherichia coli; 2.29% in the assay on Klebsiella pneumoniae; 0.03% with Candida albicans; -16.59% with Cryptococcus neoformans.
In the case of `COc1ccc(/N=C\c2c(O)ccc3c2oc2cc(Cl)c(O)c(Cl)c23)cc1`, the Inhibition in the assay on Staphylococcus aureus is -3.23%; in the assay with Acinetobacter baumannii, 0.5%; in the assay with Escherichia coli, -4.89%; in the assay with Klebsiella pneumoniae, 17.64%; in the assay with Candida albicans it was 2.89%; with Cryptococcus neoformans it was -10.03%.
For the compound `CC(=O)/C=C(\C)Nc1ccccc1O`, the Inhibition with Staphylococcus aureus is 8.26%; in the assay with Acinetobacter baumannii, -10.28%; with Escherichia coli, 7.16%; with Klebsiella pneumoniae, 26.72%; with Candida albicans it was 1.01%; with Cryptococcus neoformans, 2.5%.
For the compound `CC1(C)CC(Nc2ccc(Nc3ccccc3)cc2)CC(C)(C)N1`, the Inhibition was 6.04% in the assay on Staphylococcus aureus; 9.93% with Acinetobacter baumannii; -3.22% in the assay with Escherichia coli; 10.49% in the assay with Klebsiella pneumoniae; 1.33% in the assay on Candida albicans; -0.13% with Cryptococcus neoformans.
`O=CN/C=C\c1cc(O)ccc1O`: the Inhibition in the assay with Staphylococcus aureus is -18.33%; in the assay with Acinetobacter baumannii it was -7.5%; in the assay on Escherichia coli, -8.61%; with Klebsiella pneumoniae, 6.52%; with Candida albicans, 4.27%; with Cryptococcus neoformans, 7.81%.
Turning to `Clc1ccc(/C=C/c2nc(Cl)c(-c3ccc(Cl)cc3)c(Cl)n2)cc1`, the Inhibition in the assay with Staphylococcus aureus is 8.11%; with Acinetobacter baumannii, 11.58%; in the assay on Escherichia coli it was 9.97%; in the assay on Klebsiella pneumoniae, 19.84%; in the assay on Candida albicans, 4.64%; in the assay with Cryptococcus neoformans, -12.98%.
`CCOC(=O)c1c(O)cc(C)nc1O`: the Inhibition was 3.86% with Staphylococcus aureus; -15.92% in the assay on Acinetobacter baumannii; 14.23% with Escherichia coli; 12.49% in the assay with Klebsiella pneumoniae; 3.14% in the assay on Candida albicans; 13.8% in the assay with Cryptococcus neoformans.
Consider `O=C1c2ccccc2C(=O)c2c1cccc2-n1nnc2ccccc21`, for which the Inhibition with Staphylococcus aureus was 8.87%; with Acinetobacter baumannii, -5.95%; with Escherichia coli it was 13.14%; in the assay with Klebsiella pneumoniae, 0.02%; with Candida albicans it was 0.12%; in the assay with Cryptococcus neoformans, -17.13%.
